From PubChem BioAssay
“And” between values parts separate entries of the source, which are not always exact repeats. Equal entries are not always repeated. Inconclusive results are not listed. The source made the active and inactive calls.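 Rule for the calls, unless noted: active = compounds whose cell count with miR-34 switched on is under 0.7 times the count with it off; inactive = the rest.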

Key:
[1] = liver-stage malaria parasite growth inhibition, primary screen, cell-based, HepG2, luciferase luminescence, HepG2 viability (AID 624349; in the data active = parasite load remaining mostly below about 12%, no sharp cut-off; inactive = mostly above about 10%;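 note: 100% = mean of DMSO negative control wells on the same plate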); settings: P. berghei liver stage in HepG2, luciferase luminescence, concentration not given here; parasite load remaining: stronger effect = lower value; viability: measured here: HepG2 viability without parasites
[2] = sensitizers of A549 cells to miR-34 induction, primary screen, imaging, A549 dox-inducible miR-34, nuclei and caspase counts (AID 1347080); settings: A549 miR-34 inducible, Hoechst nuclei count, 48 h
[3] = survival rescue of mitochondrial mutant cells in low glucose, primary screen, MELAS cybrids, Rieske KO mouse fibroblasts, CellTiter-Glo (AID 1508586;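 active = mean z-score across replicates of 1.96 or higher in either the MELAS or the Rieske mutant cell line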;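 note: z relative to plate mean and SD of compound and empty wells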)
[4] = viability rescue of complex I mutant cybrids, primary screen, cell-based, galactose medium, ATP luminescence (AID 1645843;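 active = z-score of at least 1.8 in each of two replicates, scored against plate mean and spread of sample wells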;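 note: positive z means more ATP and so rescue of galactose-driven cybrid death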); settings: complex I mutant cybrid cells, 72 h, stronger effect = higher value
[5] = hESC survival regulators, cell-based (AID 493140; call rule not given here;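 note: cells exposed to compounds for four days before counting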); settings: human embryonic stem cell survival screen; stronger effect = higher value
[6] = tested on: Hepatitis C virus NS3 helicase; assay: HCV NS3 helicase inhibitors, primary screen, biochemical, fluorescence polarization, LOPAC1280 library (AID 687035; in the data active = inhibition above about 37%); settings: Purified HCV NS3 helicase, Cy5-dT15 ssDNA binding fluorescence polarization; stronger effect = higher value; concentration not given here
[7] = Cy5 fluorescence quenching or enhancement artefacts, artefact control for HCV NS3 helicase inhibitor project, biochemical, LOPAC1280 (AID 687037; call rule not given here); settings: Cy5-DNA-NS3h complex fluorescence interference counterscreen
[8] = molecular target: ATP-dependent translocase ABCB1 (Homo sapiens) (UniProt P08183); assay: MDR1 (ABCB1) efflux transporter inhibition, cell-based (AID 377; in the data active = fluorescence slope change above about 50%); settings: MDR1-expressing cells, fluorescent substrate accumulation slope; stronger effect = higher value; concentration not given here
ATP-dependent translocase ABCB1 (Homo sapiens), sequence (P08183 whole entry, looked up): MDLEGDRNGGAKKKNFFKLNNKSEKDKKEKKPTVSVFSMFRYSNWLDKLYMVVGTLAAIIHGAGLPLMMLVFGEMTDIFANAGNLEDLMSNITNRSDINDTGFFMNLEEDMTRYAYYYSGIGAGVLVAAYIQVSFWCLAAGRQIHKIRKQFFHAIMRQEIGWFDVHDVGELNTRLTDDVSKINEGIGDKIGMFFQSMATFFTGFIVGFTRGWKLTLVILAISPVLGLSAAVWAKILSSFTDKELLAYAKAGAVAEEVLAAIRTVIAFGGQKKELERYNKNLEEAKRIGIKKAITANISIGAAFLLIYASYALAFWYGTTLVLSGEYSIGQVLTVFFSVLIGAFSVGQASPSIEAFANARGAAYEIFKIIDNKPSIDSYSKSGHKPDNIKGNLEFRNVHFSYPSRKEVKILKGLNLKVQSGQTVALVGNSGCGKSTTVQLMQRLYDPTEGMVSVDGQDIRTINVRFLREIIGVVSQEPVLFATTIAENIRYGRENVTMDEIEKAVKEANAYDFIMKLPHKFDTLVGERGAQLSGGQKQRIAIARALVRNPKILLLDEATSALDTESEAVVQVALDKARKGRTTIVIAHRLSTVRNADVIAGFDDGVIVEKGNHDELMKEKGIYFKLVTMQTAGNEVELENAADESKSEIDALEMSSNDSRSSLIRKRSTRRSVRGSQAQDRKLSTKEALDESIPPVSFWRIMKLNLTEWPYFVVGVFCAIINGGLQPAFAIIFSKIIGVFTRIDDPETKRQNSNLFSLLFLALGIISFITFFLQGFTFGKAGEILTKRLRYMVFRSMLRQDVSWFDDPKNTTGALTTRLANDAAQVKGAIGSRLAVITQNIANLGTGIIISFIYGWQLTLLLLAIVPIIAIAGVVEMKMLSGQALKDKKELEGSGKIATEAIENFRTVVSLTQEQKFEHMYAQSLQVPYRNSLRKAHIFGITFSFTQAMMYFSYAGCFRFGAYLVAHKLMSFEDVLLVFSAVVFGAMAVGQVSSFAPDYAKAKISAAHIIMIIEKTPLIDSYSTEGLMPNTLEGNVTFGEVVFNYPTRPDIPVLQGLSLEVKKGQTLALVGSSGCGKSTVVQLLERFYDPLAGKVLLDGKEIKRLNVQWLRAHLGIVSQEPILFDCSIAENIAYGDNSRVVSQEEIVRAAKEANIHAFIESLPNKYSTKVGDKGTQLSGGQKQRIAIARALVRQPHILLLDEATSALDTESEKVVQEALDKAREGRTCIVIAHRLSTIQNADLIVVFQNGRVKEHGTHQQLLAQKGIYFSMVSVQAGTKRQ

[9] = measured here: relative caspase fold change +Dox/-Dox
[10] = measured here: total cells with miR-34 induction, stronger effect = lower value
[11] = measured here: total cells without miR-34 induction
[12] = MELAS cybrid survival, CellTiter-Glo 48 h, stronger effect = higher value
[13] = Rieske KO mouse fibroblast survival, CellTiter-Glo 72 h
[14] = stronger effect = lower value, cell number ratio, induced over uninduced

| Compound | parasite load remaining [1] | viability [1] | fold change ([2]; stronger effect = lower value) | fold change [2, 9] | cell count [2, 10] | cell count [2, 11] | z-score [3, 12] | z-score [3, 13] | z-score [4] | survival [5] | inhibition [6] | fluorescence ratio (interference) [7] | fold change [2, 14] | fluorescence slope change [8] |
| --- | --- | --- | --- | --- | --- | --- | --- | --- | --- | --- | --- | --- | --- | --- |
| CCCC(=O)OCC[N+](C)(C)C | 42.8% (inactive) | 107% | 0.934 (inactive) | 0.999 | 10000 | 10700 | 0.357 (inactive) | 0.101 | 0.43 (inactive) | – | – | – | – | – |
| CCC1(C)CC(=O)NC(=O)C1 | 94.7% (inactive) | 101% | 0.856 (inactive) and 0.868 (inactive) | 1.33 and 1.2 | 8070 and 7990 | 9420 and 9200 | -0.143 (inactive) and 0.0597 (inactive) | -0.288 and -0.916 | – | 3.92 (inactive) | – | – | – | – |
| CCCCCN(C)CCC(O)(P(=O)(O)O)P(=O)(O)O | – | – | – | 0.937 and 1.66 | 10500 and 8850 | 10800 and 10200 | -0.786 (inactive) and -0.235 (inactive) | 0.068 and -1.03 | 0.42 (inactive) and 0.08 (inactive) | – | -2% (inactive) | 1 (inactive) | 0.977 (inactive) and 0.868 (inactive) | – |
| COc1cccc([C@@]2(O)CCCCC2CN(C)C)c1 (stereo partly drawn) | – | – | 0.881 (inactive) | 1.09 | 9920 | 11300 | – | – | 0.56 (inactive) | – | – | – | – | – |
| O=C1OCCN1N=Cc1ccc([N+](=O)[O-])o1 | 34.2% (inactive) | 103% | – | 1.27 | 7950 | 9150 | -1.23 (inactive) | -1.17 | – | 4.33 (inactive) | – | – | 0.869 (inactive) | 82.1% (active) |
| C=C(C)[C@@H]1C2C(=O)O[C@H]1[C@H]1OC(=O)[C@@]34OC3C[C@]2(O)[C@@]14C (stereo partly drawn) | 103% (inactive) | 99.2% | – | 0.911 | 8720 | 9830 | 0.399 (inactive) | 0.218 | – | – | – | – | 0.887 (inactive) | – |
| Clc1ccc(C(Cn2ccnc2)OCc2csc3c(Cl)cccc23)c(Cl)c1 (stereo not drawn) | 93.3% (inactive) and 30.9% (inactive) | 80.2% and 95% | 0.952 (inactive) and 0.861 (inactive) | 0.728 and 1 | 7030 and 8370 | 7390 and 9720 | 0.182 and 1.75 (inactive) | 2.82 and 1.72 | – | 10.7 (inactive) | – | – | – | – |
| CN1[C@@H]2CC[C@H]1CC(OC1c3ccccc3CCc3ccccc31)C2 (stereo partly drawn) | 67% (inactive) | 69.7% | – | 0.451 | 8290 | 9070 | -1.44 (inactive) | 0.907 | – | – | – | – | 0.913 (inactive) | – |
| CN1CC[C@@]23CCCCC2C1Cc1ccc(O)cc13 (stereo partly drawn) | – | – | 0.886 (inactive) | 1.9 | 9070 | 10200 | – | – | 0.545 (inactive) | – | – | – | – | – |
| CC(=O)OCC(=O)[C@H]1CC[C@H]2[C@@H]3CC[C@H]4C[C@H](O)CC[C@]4(C)[C@H]3C(=O)C[C@]12C | 133% (inactive) | 77.5% | 0.969 (inactive) | 0.588 | 8940 | 9230 | -0.0226 (inactive) | 0.294 | – | 32.2 (inactive) | – | – | – | – |
| C[C@]12CCC3C4CCC(=O)C=C4CCC3C1CCC2O (stereo partly drawn) | – | – | 0.894 (inactive) | 1.48 | 7980 | 8920 | – | – | -0.31 (inactive) | – | – | – | – | – |
| CN[C@@H]1[C@@H](O)[C@@H](O[C@@H]2[C@@H](O)[C@H](O[C@H]3O[C@H]([C@@H](C)NC)CC[C@H]3N)[C@@H](N)C[C@H]2N)OC[C@]1(C)O (tested in a mixture with another compound) | 54.7% (inactive) and 51.8% (inactive) | 60.6% and 91.5% | 1.02 (inactive) | 0.941 | 8090 | 7960 | -0.902 (inactive) | -0.563 | – | 18.8 (inactive) | – | – | – | – |
| C=C1N[C@@H](Cc2ccc3[nH]cc(CCN(C)C)c3c2)CO1 | 49.1% (inactive) | 107% | 0.795 (inactive) | 1.08 | 9100 | 11400 | 0.499 (inactive) | 0.377 | 0.28 (inactive) | – | – | – | – | – |
| C[N+]1(C)C2CC[C@H]1CC(OC(=O)C(CO)c1ccccc1)C2 (stereo partly drawn) | 93.5% (inactive) | 105% | – | 1.32 | 8910 | 9340 | 0.0273 (inactive) | -0.854 | – | – | – | – | 0.955 (inactive) | – |
| CNC1CC(c2ccc(Cl)c(Cl)c2)c2ccccc21 (stereo not drawn) | – | – | – | 1.45 | 5010 | 5240 | – | – | -1.44 (inactive) | – | – | – | 0.956 (inactive) | – |
| C[C@]12CCC(=O)CC1CCC1C2CC[C@@]2(C)C1CC[C@]2(C)O (stereo partly drawn) | – | – | 0.938 (inactive) | 1.8 | 9370 | 9990 | – | – | -0.195 (inactive) | – | – | – | – | – |
| C[C@]12CCC(O)CC1=CCC1C2CC[C@@]2(C)C1CC[C@]2(C)O (stereo partly drawn) | – | – | 0.929 (inactive) | 1.41 | 9340 | 10100 | – | – | -0.34 (inactive) | – | – | – | – | – |
| C[C@]12CC[C@H](O)C[C@H]1CC[C@@H]1[C@@H]2C[C@@H](O)[C@]2(C)[C@@H](C3=CC(=O)OC3)CC[C@]12O | 0.32% (inactive) | 57% | 0.713 (inactive) | 1.4 | 550 | 772 | 2.02 (active) | -0.935 | – | 8.33 (inactive) | – | – | – | – |
| C[C@]12CCC(=O)C=C1CC[C@@H]1[C@@H]2C(=O)C[C@]2(C)C(=O)CC[C@@H]12 | 81.1% (inactive) | 96.5% | 0.907 (inactive) | 0.858 | 9500 | 10500 | 0.15 (inactive) | -0.446 | – | 4.17 (inactive) | – | – | – | – |
| CCOC(=O)c1cncn1[C@@H](C)c1ccccc1 | 94.8% (inactive) | 128% | 0.937 (inactive) | 0.906 | 8390 | 8960 | -0.428 (inactive) | -0.415 | – | – | – | – | – | – |
